Experiment [1] deals with Luciferin 4-monooxygenase (Photinus pyralis) (UniProt P08659). Nature of the experiment: qHTS assay to identify small molecule inhibitors of firefly luciferase (AID 1224835). Also: nearly all actives have a fitted effect of over 25% in size. Also: potency is read from the fitted curve at half-maximal effect. The conditions noted are these: purified P. pyralis luciferase, luminescence inhibition; series mostly up to 115 µM. In outline: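 Biochemical qHTS: compounds run as interplate titrations against purified firefly enzyme, with D-luciferin and ATP each at its KM concentration. Light output recorded by CCD imaging.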
Chain of Luciferin 4-monooxygenase (Photinus pyralis) (P08659 whole entry, looked up): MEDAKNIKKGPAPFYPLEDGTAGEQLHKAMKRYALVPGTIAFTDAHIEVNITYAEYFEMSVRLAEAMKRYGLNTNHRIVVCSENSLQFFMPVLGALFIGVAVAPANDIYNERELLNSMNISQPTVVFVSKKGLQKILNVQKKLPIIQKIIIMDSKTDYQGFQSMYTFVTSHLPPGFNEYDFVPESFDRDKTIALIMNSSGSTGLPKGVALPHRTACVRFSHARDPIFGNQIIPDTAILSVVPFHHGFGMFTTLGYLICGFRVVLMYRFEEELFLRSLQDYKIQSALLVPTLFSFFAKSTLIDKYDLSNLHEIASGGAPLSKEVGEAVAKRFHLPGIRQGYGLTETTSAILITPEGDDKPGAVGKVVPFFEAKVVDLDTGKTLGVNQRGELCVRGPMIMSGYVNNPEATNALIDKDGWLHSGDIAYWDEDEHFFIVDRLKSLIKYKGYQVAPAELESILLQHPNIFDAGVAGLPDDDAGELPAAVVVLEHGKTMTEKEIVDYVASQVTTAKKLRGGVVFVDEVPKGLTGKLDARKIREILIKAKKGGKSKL
On the technique in general: In qHTS, concentration-response curves come from the screen itself.

Experiment [2] is described as follows: qHTS assay to identify small molecule agonists of the constitutive androstane receptor (CAR) signaling pathway - cell viability counter screen (AID 1224836). Also: nearly all actives have a fitted effect of over 45% in size. Also: potency is read from the fitted curve at half-maximal effect. The conditions noted are these: HepG2-CYP2B6-hCAR viability, CellTiter-Fluor, 23 h, PK11195 added to every well; series mostly up to 92.4 µM. In outline:
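HepG2-CYP2B6-hCAR, 2500 cells/well, 4 h pre-incubation; cpd 15 conc + PK11195 0.75 uM final; 23 h, 37 C/5% CO2; CellTiter-Fluor, fluorescence.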

Experiment [3] is described as follows: qHTS assay to identify small molecule antagonists of the constitutive androstane receptor (CAR) signaling pathway - cell viability counter screen (AID 1224837). Also: nearly all actives have a fitted effect of over 45% in size. Also: potency is read from the fitted curve at half-maximal effect. The conditions noted are these: HepG2-CYP2B6-hCAR viability, CellTiter-Fluor, 23 h, co-treated with 50 nM CITCO; series mostly up to 92.4 µM. The gist of the method: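 Multiplexed cytotoxicity read-out for the CAR antagonist screen: double-stable HepG2-CYP2B6-hCAR cells co-treated with 50 nM CITCO (final) and compound over 15 concentrations, incubated 23 hr, then assessed by CellTiter-Fluor fluorescence.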

Experiment [4] deals with Nuclear receptor subfamily 1 group I member 3 (Homo sapiens) (UniProt Q14994). As to the kind of experiment: qHTS assay to identify small molecule agonists of the constitutive androstane receptor (CAR) signaling pathway (AID 1224839). Also: nearly all actives have a fitted effect of over 15% in size. Also: potency is read from the fitted curve at half-maximal effect. The conditions noted are these: HepG2 hCAR CYP2B6-luciferase, agonist mode, 24 h; series mostly up to 92.4 µM. In outline: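 HepG2-CYP2B6-hCAR cells, 2500/well, 4 h pre-incubation; compounds 15 conc.; PK11195 0.75 uM final; 24 h, 37 C/5% CO2; ONE-Glo luciferase read.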
Chain of Nuclear receptor subfamily 1 group I member 3 (Homo sapiens) (Q14994 whole entry, looked up): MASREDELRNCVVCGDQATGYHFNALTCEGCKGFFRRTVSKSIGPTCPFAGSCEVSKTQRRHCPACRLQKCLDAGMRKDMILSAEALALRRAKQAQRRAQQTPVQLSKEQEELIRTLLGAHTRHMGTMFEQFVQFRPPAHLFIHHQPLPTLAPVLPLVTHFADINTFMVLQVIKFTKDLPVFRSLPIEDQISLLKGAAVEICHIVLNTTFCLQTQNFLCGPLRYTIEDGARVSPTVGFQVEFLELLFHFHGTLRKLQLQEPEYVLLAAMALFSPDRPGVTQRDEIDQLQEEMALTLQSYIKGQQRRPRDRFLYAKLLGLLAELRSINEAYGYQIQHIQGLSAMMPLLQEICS

The nature of experiment [5]: qHTS assay to identify small molecule antagonists of the estrogen related receptor signaling pathway with the pleiotropic PPARgamma coactivator (PGC) from Tox21 10K library - cell viability counter screen (AID 1224840; active = well fitted cell-killing curve with a large enough effect in the repeat runs, not every such curve was filed as active; also: nearly all actives have a fitted effect of over 40% in size; also: potency is read from the fitted curve at half-maximal effect). The conditions noted are these: PGC/ERR reporter cells viability, CellTiter-Fluor, 17.5 h; series mostly up to 92.4 µM. The gist of the method: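 Step one, plate 2,000 PGC/ERR cells per well; step two, incubate 6 h at 37 C/5% CO2; step three, pin-transfer compounds; step four, incubate 17.5 h; step five, add CellTiter-Fluor and read fluorescence after 30 min.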

Experiment [6] has as its target Thyrotropin receptor (Homo sapiens) (UniProt P16473). As to the kind of experiment: qHTS assay to identify small molecule agonists of the thyroid stimulating hormone receptor (TSHR) signaling pathway (AID 1224843; calls by dose curve; also: nearly all actives have a fitted effect of over 45% in size). The conditions noted are these: TSHR-HEK293 cells, cAMP HTRF, agonist mode, 30 min; series mostly up to 92.4 µM. The gist of the method:
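TSHR-HEK293 cells in agonist mode, 30 min room-temperature step, then cAMP measured by competitive HTRF (cAMP-d2 with anti-cAMP cryptate) after 1 h at room temperature. Tested at 15 concentrations in triplicate.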

Experiment [7] is described as follows: qHTS assay to identify small molecule agonists of the hypoxia (HIF-1) signaling pathway - cell viability counter screen (AID 1224844; calls by dose curve; also: nearly all actives have a fitted effect of over 50% in size; also: potency is read from the fitted curve at half-maximal effect). The conditions noted are these: HRE-bla ME-180 viability, CellTiter-Glo luminescence, 17 h; series mostly up to 76.8 µM. The gist of the method: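 Tox21 10K compounds were added to HRE-bla ME-180 cells (0.5% dialyzed FBS) and incubated 17 hrs at 37C; ATP-based CellTiter-Glo luminescence then reported cell viability in the same wells.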

Experiment [8] is described as follows: qHTS assay to identify small molecule antagonists of the estrogen related receptor signaling pathway with the pleiotropic PPARgamma coactivator (PGC) from Tox21 10K library (AID 1224841; call rule not given here; also: actives are mostly falling curves and most rising ones were filed inactive; nearly all actives have a fitted effect of over 50% in size; also: potency is read from the fitted curve at half-maximal effect). The conditions noted are these: PGC/ERR reporter cell line, ONE-Glo luciferase, 18 h; series mostly up to 92.4 µM. The gist of the method:
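Antagonism in this quantitative HTS is taken from loss of luciferase signal in PGC/ERR cells. Cells (2,000/well) are treated with compounds in DMSO after a 6 h settling period and read by One-Glo luminescence after 18 h.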

Experiment [9] in a line: qHTS assay to identify small molecule agonists of the estrogen related receptor signaling pathway with the pleiotropic PPARgamma coactivator (PGC) from Tox21 10K library (AID 1224842). Also: nearly all actives have a fitted effect of over 15% in size. Also: potency is read from the fitted curve at half-maximal effect. The conditions noted are these: PGC/ERR reporter cell line, luciferase ONE-Glo, 18 h; series mostly up to 92.4 µM. The gist of the method:
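PGC/ERR reporter cell line, 2,000 cells per well, incubated 6 h at 37 C before 23 nL compound in DMSO was added. After 18 h at 37 C, One-Glo luminescence read following 30 min at room temperature.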

Several values for one entry are separate records, joined by “and”; a condition that tells them apart may be missing. Equal entries are not always repeated. Inconclusive results are not listed. More than one record can exist for a structure, and the calls need not agree. Activity calls are given as the source filed them. Unless noted, calls follow the shape of the dose curve; as a rule, active = well fitted curve in the direction sought with a large enough effect in the repeat runs; inconclusive = weak or mixed curves; inactive = no such curve, though single readings can be large; an effect the other way counts as inactive or inconclusive.

Chain of Thyrotropin receptor (Homo sapiens) (P16473 whole entry, looked up): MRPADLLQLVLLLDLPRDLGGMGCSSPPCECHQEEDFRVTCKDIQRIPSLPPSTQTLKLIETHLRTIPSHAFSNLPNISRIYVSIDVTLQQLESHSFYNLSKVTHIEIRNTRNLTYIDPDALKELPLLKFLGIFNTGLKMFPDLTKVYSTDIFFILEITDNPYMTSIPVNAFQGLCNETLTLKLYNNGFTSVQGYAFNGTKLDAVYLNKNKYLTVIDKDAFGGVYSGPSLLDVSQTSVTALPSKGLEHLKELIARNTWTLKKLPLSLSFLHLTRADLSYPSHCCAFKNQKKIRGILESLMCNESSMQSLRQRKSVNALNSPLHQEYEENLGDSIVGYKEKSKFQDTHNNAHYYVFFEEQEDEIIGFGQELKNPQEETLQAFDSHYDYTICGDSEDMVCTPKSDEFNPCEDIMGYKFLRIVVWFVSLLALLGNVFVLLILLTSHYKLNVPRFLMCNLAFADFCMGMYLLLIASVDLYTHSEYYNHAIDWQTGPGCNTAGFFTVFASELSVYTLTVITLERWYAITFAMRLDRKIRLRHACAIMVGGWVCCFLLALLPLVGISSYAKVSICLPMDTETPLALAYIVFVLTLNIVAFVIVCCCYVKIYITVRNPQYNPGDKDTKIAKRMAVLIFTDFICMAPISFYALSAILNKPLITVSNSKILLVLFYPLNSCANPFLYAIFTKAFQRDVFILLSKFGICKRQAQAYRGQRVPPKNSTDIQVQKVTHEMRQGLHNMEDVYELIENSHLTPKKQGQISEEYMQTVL

On to `O=C(O)CP(=O)(O)O`, for which the Potency result in [1], in experiment [2], in experiment [3], in experiment [4], in experiment [5] and in experiment [6] was “inactive” each time. In addition, the Potency entry in [7] was “inactive”.

As for `NNCCc1ccccc1`, the Potency in [1] is 25.3 µM (active) and inactive. Besides, the Potency result in experiment [2], in experiment [3], in [5], in experiment [6] and in [7] was “inactive” in each case.

Regarding `O=C(Oc1ccccc1)c1ccccc1O`, the Potency in experiment [1] is 31.9 µM (active) and 22.4 µM (active). For the same compound, the Potency result in [2], in [3], in experiment [4], in experiment [5], in [6] and in experiment [7] was “inactive” each time.

Regarding `CCN(CC)C(=S)SSC(=S)N(CC)CC`, the Potency in experiment [1] is 8.94 µM (active) and 6.48 µM (active) and 8.71 µM (active); in [2] it was 273 nM (active) and 157 nM (active) and 422 nM (active); in [3], 273 nM (active) and 249 nM (active) and 211 nM (active); in [5], 193 nM (active) and 44.3 nM (active) and 266 nM (active); in experiment [8] it was 243 nM (active) and 366 nM (active); in [7], 355 nM (active) and inactive. In addition, the Potency result in experiment [4] and in [9] was “inactive” throughout.

As for `CC(C)C(=O)c1c(C(C)C)nn2ccccc12`, the Potency entry in experiment [1], in [2], in experiment [3], in experiment [5], in [8] and in experiment [9] was “inactive” in each case. For the same compound, the Potency result in [7] is “inactive”. In addition, the Potency in experiment [4] was 23.7 µM (active).

Turning to `Cc1c(O)cccc1C(=O)N[C@@H](CSc1ccccc1)[C@H](O)CN1C[C@H]2CCCC[C@H]2C[C@H]1C(=O)NC(C)(C)C`, the Potency entry in experiment [1], in experiment [4], in experiment [9] and in experiment [6] was “inactive” throughout. Moreover, the Potency in experiment [2] is 26.6 µM (active) and 23.7 µM (active); in [3], 26.6 µM (active) and 11.9 µM (active); in experiment [5] it was 9.43 µM (active); in [7], 12 µM (active) and inactive.

`c1ccc2c(c1)-c1cccc3c1c-2cc1ccccc13`: the Potency in experiment [1] is 7.1 µM (active); in [4] it was 21.2 µM (active) and 17.2 µM (active); in experiment [7] it was 33.9 µM (active). Also, the Potency result in experiment [2], in experiment [3] and in [5] was “inactive” in each case.

As to `NC(N)=Nc1nc(CSCC/C(N)=N/S(N)(=O)=O)cs1`, the Potency entry in experiment [1], in experiment [2], in [3], in experiment [5], in [8] and in experiment [9] was “inactive” in each case. Besides, the Potency result in experiment [7] is “inactive”.

As for `COc1nc(C)nc(Cl)c1NC1=NCCN1`, the Potency entry in [1], in experiment [2], in experiment [3], in experiment [5], in experiment [6] and in experiment [7] was “inactive” each time.

As to `CC1COc2c(N3CCN(C)CC3)c(F)cc3c(=O)c(C(=O)O)cn1c23` (centres undefined), the Potency result in experiment [1], in experiment [2], in experiment [3], in experiment [5], in experiment [6] and in [7] was “inactive” throughout.

`O=C1Nc2ccccc2C1(c1ccc(O)cc1)c1ccc(O)cc1`: the Potency result in experiment [1], in experiment [2], in experiment [3], in experiment [5] and in experiment [6] was “inactive” throughout.

As to `Cc1ccc(S(=O)(=O)Oc2ccc(N=Nc3ccc(-c4ccc(N=Nc5c(O)ccc6cc(S(=O)(=O)O)cc(S(=O)(=O)O)c56)c(C)c4)cc3C)cc2)cc1`, the Potency in experiment [1] was 63.5 µM (active) and 23.2 µM (active); in experiment [2] it was 27.4 µM (active) and 20 µM (active); in experiment [3], 27.4 µM (active) and 31.6 µM (active); in experiment [5], 19.4 µM (active) and 20 µM (active); in [8], 17.3 µM (active). For the same compound, the Potency result in experiment [4], in experiment [9] and in experiment [7] was “inactive” each time.

In the case of `CCc1ccc(C(c2ccc(CC)cc2)C(Cl)Cl)cc1`, the Potency entry in experiment [1], in experiment [2], in [3], in [5] and in experiment [7] was “inactive” in each case. Moreover, the Potency in experiment [4] is 22 µM (active).

`CN(C)c1ccc2nc3ccc(=[N+](C)C)cc-3sc2c1`: the Potency was 15.3 µM (active) and 20 µM (active) and 17.4 µM (active) in experiment [1]; 24.3 µM (active) and 13.3 µM (active) in experiment [2]; 27.3 µM (active) and 11.9 µM (active) in experiment [3]; 1.54 µM (active) and 750 nM (active) in experiment [4]; 2.62 µM (active) and 7.7 µM (active) in experiment [5]; 1.86 µM (active) and 1.93 µM (active) and 2.66 µM (active) in experiment [8]. For the same compound, in experiment [7], the Potency is 5.92 µM (active) and 43.6 µM (active) and inactive. Moreover, the Potency result in experiment [9] is “inactive”.

For the compound `CC(=O)Nc1ccc(C(=O)CCl)cc1`, the Potency entry in [1], in experiment [2], in [3], in experiment [5] and in [6] was “inactive” each time. Further, in experiment [7], the Potency entry is “inactive and 11 µM (active)”.

Regarding `CC(C(O)c1ccc(O)cc1)N1CCC(Cc2ccccc2)CC1` (centres undefined), the Potency result in experiment [1], in experiment [2], in [3], in experiment [5], in experiment [8] and in experiment [9] was “inactive” in each case. Also, the Potency result in experiment [7] is “inactive”.

Take `CC(=O)CC(C)=O`: the Potency result in experiment [1], in [2], in [3], in experiment [5], in experiment [8] and in [9] was “inactive” throughout. In addition, the Potency result in [6] and in experiment [7] was “inactive” throughout.

With `C=C(C)C1CC=C(C)C(OC(C)=O)C1` (centres undefined), the Potency entry in [1], in experiment [2], in experiment [3], in [5], in experiment [8] and in experiment [9] was “inactive” each time. Besides, the Potency result in [6] and in experiment [7] was “inactive” each time.

For `CCC(=O)/C=C/C1C(C)=CCCC1(C)C` (centres undefined), the Potency entry in [1], in [2], in experiment [3], in experiment [5], in experiment [6] and in experiment [7] was “inactive” each time.

In the case of `O=Nc1ccc(Nc2ccccc2)cc1`, the Potency in experiment [1] was 35.8 µM (active) and 39.9 µM (active); in experiment [4], 17.2 µM (active); in [5] it was 15.4 µM (active) and 19.3 µM (active); in experiment [9], 9.69 µM (active); in experiment [7], 55.3 µM (active). Besides, the Potency result in [2] and in experiment [3] was “inactive” throughout.

As to `c1ccc2c(c1)CCCC2C1=NCCN1` (centres undefined), the Potency result in [1], in experiment [2], in [3], in [5], in experiment [6] and in experiment [7] was “inactive” each time.

The values are drawn from PubChem BioAssay (Tox21).
